{
  "source": "paper PMC5869772",
  "about": "“Quantitative profiling of BATF family proteins/JUNB/IRF hetero-trimers using Spec-seq”",
  "data": [
    {"biological_target": "T1, BATF2 (bZIP);JUNB (human;human, UniProt Q8N1L9;P17275 1-142;148-347, |)", "T1 sequence 1": "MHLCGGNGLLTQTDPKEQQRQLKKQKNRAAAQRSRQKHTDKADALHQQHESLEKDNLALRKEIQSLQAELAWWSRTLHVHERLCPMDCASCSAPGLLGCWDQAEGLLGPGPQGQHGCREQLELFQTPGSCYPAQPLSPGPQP", "T1 sequence 2": "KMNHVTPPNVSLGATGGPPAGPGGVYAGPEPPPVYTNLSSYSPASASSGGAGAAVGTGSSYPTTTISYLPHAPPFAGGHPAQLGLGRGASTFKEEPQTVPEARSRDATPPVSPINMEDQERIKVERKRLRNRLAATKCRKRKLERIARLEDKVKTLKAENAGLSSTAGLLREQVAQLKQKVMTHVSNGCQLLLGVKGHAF", "assay": "Spec-seq (EMSA and sequencing of bound and unbound bands); 100 nM BATFx-JUNB, 1 uM dsDNA library, 50 mM K acetate, 20 mM Tris-acetate, 10 mM Mg acetate, 100 ug/ml BSA, pH 7.9, 10% glycerol, 30 min on ice; native 9% PAGE at 4 C; low values mean tight binding", "details": "protein: recombinant;recombinant; tags: N-terminal mCherry-TEV, cleaved off;C-terminal 6His; copies: 1;1; dsDNA, one strand shown", "how_it_was_run": "(§1)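 The protein, at 100 nM, was incubated with 1 μM double-stranded degenerate DNA library for 30 min on ice in NEB Cutsmart buffer with 10% glycerol, then resolved by native 9% PAGE at 4 °C. Excised bound and unbound bands were PCR-barcoded and Illumina-sequenced, and each sequence's relative binding energy in kT is −ln of its bound/unbound read-count ratio.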", "units": {"binding signal": "kT"}, "values": [
      {"sequence": "GATAGTCTCATTTTCACCCCGTGAAAGGACGTCATTGTTCCATTACAGTATCTGT", "binding signal": 0.108},
      {"sequence": "GATAGTCTCATTTTCACCCCGTGAAAATGCGTCATTGTTCCATTACAGTATCTGT", "binding signal": -0.552},
      {"sequence": "GATAGTCTCATTTTCACCCCGTGAAATGACTCAATTGTTCCATTACAGTATCTGT", "binding signal": -0.145},
      {"sequence": "GATAGTCTCATTTTCACCCCGTGAAACCGAGTCATTGTTCCATTACAGTATCTGT", "binding signal": 0.173},
      {"sequence": "GATAGTCTCATTTTCACCCCGTGAAATGACGACATTGTTCCATTACAGTATCTGT", "binding signal": 0.288},
      {"sequence": "GATAGTCTCATTTTCACCCCGTGAAATGAGACAGTTGTTCCATTACAGTATCTGT", "binding signal": 1.32},
      {"sequence": "GATAGTCTCATTTTCACCCCGTGAAATGAGGTCATTGTTCCATTACAGTATCTGT", "binding signal": 0.096},
      {"sequence": "GATAGTCTCATTTTCACCCCGTGAAATTGCGTCATTGTTCCATTACAGTATCTGT", "binding signal": -0.761},
      {"sequence": "GATAGTCTCATTTTCACCCCGTGAAAGTGGGTCATTGTTCCATTACAGTATCTGT", "binding signal": 0.822},
      {"sequence": "GATAGTCTCATTTTCACCCCGTGAAAATGGGTCATTGTTCCATTACAGTATCTGT", "binding signal": 0.62},
      {"sequence": "GATAGTCTCATTTTCACCCCGTGAAATGACTTAATTGTTCCATTACAGTATCTGT", "binding signal": 0.212},
      {"sequence": "GATAGTCTCATTTTCACCCCGTGAAACTTAGTCATTGTTCCATTACAGTATCTGT", "binding signal": -0.172},
      {"sequence": "GATAGTCTCATTTTCACCCCGTGAAACTAAGTCATTGTTCCATTACAGTATCTGT", "binding signal": 0.261},
      {"sequence": "GATAGTCTCATTTTCACCCCGTGAAATGACCCAATTGTTCCATTACAGTATCTGT", "binding signal": 0.768},
      {"sequence": "GATAGTCTCATTTTCACCCCGTGAAAGCGAGTCATTGTTCCATTACAGTATCTGT", "binding signal": 0.234},
      {"sequence": "GATAGTCTCATTTTCACCCCGTGAAATGACGGCATTGTTCCATTACAGTATCTGT", "binding signal": 0.419},
      {"sequence": "GATAGTCTCATTTTCACCCCGTGAAATCACTCATTTGTTCCATTACAGTATCTGT", "binding signal": 0.442},
      {"sequence": "GATAGTCTCATTTTCACCCCGTGAAAGGGAGTCATTGTTCCATTACAGTATCTGT", "binding signal": 0.485},
      {"sequence": "GATAGTCTCATTTTCACCCCGTGAAACTGCGTCATTGTTCCATTACAGTATCTGT", "binding signal": -0.164},
      {"sequence": "GATAGTCTCATTTTCACCCCGTGAAATGAGTCCTTTGTTCCATTACAGTATCTGT", "binding signal": 1.09},
      {"sequence": "GATAGTCTCATTTTCACCCCGTGAAATGGGTCATTTGTTCCATTACAGTATCTGT", "binding signal": 0.704},
      {"sequence": "GATAGTCTCATTTTCACCCCGTGAAATGACGTCTTTGTTCCATTACAGTATCTGT", "binding signal": 0.447},
      {"sequence": "GATAGTCTCATTTTCACCCCGTGAAATGACTCCGTTGTTCCATTACAGTATCTGT", "binding signal": 0.724},
      {"sequence": "GATAGTCTCATTTTCACCCCGTGAAATGAGACATTTGTTCCATTACAGTATCTGT", "binding signal": 1.21},
      {"sequence": "GATAGTCTCATTTTCACCCCGTGAAATGAGGCAGTTGTTCCATTACAGTATCTGT", "binding signal": 1.36},
      {"sequence": "GATAGTCTCATTTTCACCCCGTGAAATGACTAAGTTGTTCCATTACAGTATCTGT", "binding signal": 0.286},
      {"sequence": "GATAGTCTCATTTTCACCCCGTGAAACTGAGTCATTGTTCCATTACAGTATCTGT", "binding signal": -0.852},
      {"sequence": "GATAGTCTCATTTTCACCCCGTGAAATGACTCGTTTGTTCCATTACAGTATCTGT", "binding signal": 0.491},
      {"sequence": "GATAGTCTCATTTTCACCCCGTGAAAGTCAGTCATTGTTCCATTACAGTATCTGT", "binding signal": 0.348},
      {"sequence": "GATAGTCTCATTTTCACCCCGTGAAATGACTCGCTTGTTCCATTACAGTATCTGT", "binding signal": 0.667},
      {"sequence": "GATAGTCTCATTTTCACCCCGTGAAAAGGAGTCATTGTTCCATTACAGTATCTGT", "binding signal": 0.436},
      {"sequence": "GATAGTCTCATTTTCACCCCGTGAAATGAGTCACTTGTTCCATTACAGTATCTGT", "binding signal": -0.342},
      {"sequence": "GATAGTCTCATTTTCACCCCGTGAAATGAATCATTTGTTCCATTACAGTATCTGT", "binding signal": -0.323}
    ]},
    {"biological_target": "T2, BATF3;JUNB (human;human, UniProt Q9NR55;P17275 1-127;148-347, |)", "T2 sequence 1": "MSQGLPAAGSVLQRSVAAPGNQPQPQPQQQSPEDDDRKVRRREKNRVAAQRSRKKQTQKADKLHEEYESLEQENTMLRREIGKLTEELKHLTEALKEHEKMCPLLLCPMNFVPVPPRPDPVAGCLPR", "T2 sequence 2": "T1 sequence 2", "assay": "Spec-seq (EMSA and sequencing of bound and unbound bands); 100 nM BATFx-JUNB, 1 uM dsDNA library, 50 mM K acetate, 20 mM Tris-acetate, 10 mM Mg acetate, 100 ug/ml BSA, pH 7.9, 10% glycerol, 30 min on ice; native 9% PAGE at 4 C; low values mean tight binding", "details": "protein: recombinant;recombinant; tags: N-terminal mCherry-TEV, cleaved off;C-terminal 6His; copies: 1;1; dsDNA, one strand shown", "how_it_was_run": "as §1", "units": {"binding signal": "kT"}, "values": [
      {"sequence": "GATAGTCTCATTTTCACCCCGTGAAAGGACGTCATTGTTCCATTACAGTATCTGT", "binding signal": -0.474},
      {"sequence": "GATAGTCTCATTTTCACCCCGTGAAAATGCGTCATTGTTCCATTACAGTATCTGT", "binding signal": -1.11},
      {"sequence": "GATAGTCTCATTTTCACCCCGTGAAATGACTCAATTGTTCCATTACAGTATCTGT", "binding signal": -0.634},
      {"sequence": "GATAGTCTCATTTTCACCCCGTGAAACCGAGTCATTGTTCCATTACAGTATCTGT", "binding signal": -0.192},
      {"sequence": "GATAGTCTCATTTTCACCCCGTGAAATGACGACATTGTTCCATTACAGTATCTGT", "binding signal": -0.606},
      {"sequence": "GATAGTCTCATTTTCACCCCGTGAAATGAGACAGTTGTTCCATTACAGTATCTGT", "binding signal": 1.06},
      {"sequence": "GATAGTCTCATTTTCACCCCGTGAAATGAGGTCATTGTTCCATTACAGTATCTGT", "binding signal": -1.09},
      {"sequence": "GATAGTCTCATTTTCACCCCGTGAAATTGCGTCATTGTTCCATTACAGTATCTGT", "binding signal": -1.72},
      {"sequence": "GATAGTCTCATTTTCACCCCGTGAAAGTGGGTCATTGTTCCATTACAGTATCTGT", "binding signal": 0.613},
      {"sequence": "GATAGTCTCATTTTCACCCCGTGAAAATGGGTCATTGTTCCATTACAGTATCTGT", "binding signal": 0.203},
      {"sequence": "GATAGTCTCATTTTCACCCCGTGAAATGACTTAATTGTTCCATTACAGTATCTGT", "binding signal": -0.344},
      {"sequence": "GATAGTCTCATTTTCACCCCGTGAAACTTAGTCATTGTTCCATTACAGTATCTGT", "binding signal": -0.762},
      {"sequence": "GATAGTCTCATTTTCACCCCGTGAAACTAAGTCATTGTTCCATTACAGTATCTGT", "binding signal": -0.118},
      {"sequence": "GATAGTCTCATTTTCACCCCGTGAAATGACCCAATTGTTCCATTACAGTATCTGT", "binding signal": 0.601},
      {"sequence": "GATAGTCTCATTTTCACCCCGTGAAAGCGAGTCATTGTTCCATTACAGTATCTGT", "binding signal": -0.148},
      {"sequence": "GATAGTCTCATTTTCACCCCGTGAAATGACGGCATTGTTCCATTACAGTATCTGT", "binding signal": -0.439},
      {"sequence": "GATAGTCTCATTTTCACCCCGTGAAATCACTCATTTGTTCCATTACAGTATCTGT", "binding signal": -0.147},
      {"sequence": "GATAGTCTCATTTTCACCCCGTGAAAGGGAGTCATTGTTCCATTACAGTATCTGT", "binding signal": 0.287},
      {"sequence": "GATAGTCTCATTTTCACCCCGTGAAACTGCGTCATTGTTCCATTACAGTATCTGT", "binding signal": -0.774},
      {"sequence": "GATAGTCTCATTTTCACCCCGTGAAATGAGTCCTTTGTTCCATTACAGTATCTGT", "binding signal": 0.708},
      {"sequence": "GATAGTCTCATTTTCACCCCGTGAAATGGGTCATTTGTTCCATTACAGTATCTGT", "binding signal": 0.458},
      {"sequence": "GATAGTCTCATTTTCACCCCGTGAAATGACGTCTTTGTTCCATTACAGTATCTGT", "binding signal": -0.318},
      {"sequence": "GATAGTCTCATTTTCACCCCGTGAAATGACTCCGTTGTTCCATTACAGTATCTGT", "binding signal": 0.582},
      {"sequence": "GATAGTCTCATTTTCACCCCGTGAAATGAGACATTTGTTCCATTACAGTATCTGT", "binding signal": 0.604},
      {"sequence": "GATAGTCTCATTTTCACCCCGTGAAATGAGGCAGTTGTTCCATTACAGTATCTGT", "binding signal": 1.27},
      {"sequence": "GATAGTCTCATTTTCACCCCGTGAAATGACTAAGTTGTTCCATTACAGTATCTGT", "binding signal": -0.104},
      {"sequence": "GATAGTCTCATTTTCACCCCGTGAAACTGAGTCATTGTTCCATTACAGTATCTGT", "binding signal": -1.63},
      {"sequence": "GATAGTCTCATTTTCACCCCGTGAAATGACTCGTTTGTTCCATTACAGTATCTGT", "binding signal": 0.243},
      {"sequence": "GATAGTCTCATTTTCACCCCGTGAAAGTCAGTCATTGTTCCATTACAGTATCTGT", "binding signal": 0.152},
      {"sequence": "GATAGTCTCATTTTCACCCCGTGAAATGACTCGCTTGTTCCATTACAGTATCTGT", "binding signal": 0.378},
      {"sequence": "GATAGTCTCATTTTCACCCCGTGAAAAGGAGTCATTGTTCCATTACAGTATCTGT", "binding signal": 0.185},
      {"sequence": "GATAGTCTCATTTTCACCCCGTGAAATGAGTCACTTGTTCCATTACAGTATCTGT", "binding signal": -1.03},
      {"sequence": "GATAGTCTCATTTTCACCCCGTGAAATGAATCATTTGTTCCATTACAGTATCTGT", "binding signal": -0.732}
    ]}
  ]
}
